For eight compounds, growth results are on record in PubChem BioAssay (NCI).

Holding throughout (test): NCI-60 one-dose screen, 48 h (100 = growth as untreated, 0 = no growth, -100 = all killed)
Conditions in all cases: 10 µM unless noted

The subject of test [1] is NCI-H23 lung.
Test [2] concerns NCI-H226 lung.
Test [3] concerns NCI-H322M lung.
Test [4] has as its system HOP-62 NSCLC.
The test system of test [5] is NCI-H460 lung.
Test [6] has as its system HOP-92 NSCLC.
Test [7] has as its system NCI-H522 lung.
Test [8] has as its system A549/ATCC NSCLC.
The test system of test [9] is 786-0 renal.
Test [10] relates to COLO 205 colon.
In test [11] the test system is DU-145 prostate.
In test [12] the test system is K-562 leukemia.
Test [13] concerns MALME-3M melanoma.
In test [14] the test system is SF-268 CNS.
The subject of test [15] is SF-295 CNS.
Test [16] has as its system SF-539 CNS.
Test [17] relates to UACC-257 melanoma.
The test system of test [18] is M14 melanoma.
For test [19], the system named is RXF 393 renal.
Test [20] relates to MDA-MB-231 breast.

The structures appear in SMILES notation. About 83,000 compounds went through this panel and 20% of them were active in at least one assay; those are over-represented in the sample as a whole.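 The test compound was applied at a single concentration to cells in 96-well plates for 48 hours, and percent growth was recorded.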 Values without a mark were called inactive. Calls of active or inactive are those of the source. Rule for the calls: active = growth percent below 10; inactive = the rest.

With `NS(=O)(=O)c1ccc(-n2cc(-c3cccc(NC(=O)c4cc(C(F)(F)F)cc(C(F)(F)F)c4)c3)nn2)cc1`, the growth in test [1] was 41.1%; in test [2] it was 27.5%; in test [3], 65.8%; in test [4], 15%; in test [5] it was 71.4%; in test [6], -16.9% (active). Further, the growth in test [7] was 75.4%; in test [8], 56.7%; in test [9], 44.2%; in [10] it was 91.7%; in [11], 69.7%; in test [12] it was 52.7%. Besides, the growth in [13] is 63.7%; in test [14], 45.3%; in test [15] it was 31.4%; in test [16], 35.1%; in test [17] it was 91.1%; in test [18], 65%.

As for `COc1cccc(-c2c(C#N)c(-c3ccc(Cl)cc3)nc3n[nH]c(-c4ccc(Cl)cc4)c23)c1`, the growth in [1] is 64.5%; in test [2], 47.8%; in [3], 82.8%; in [4], 53.8%; in test [5], 34.3%; in test [6], -5.01% (active). Also, the growth in test [7] was 43.8%; in test [8], 41.9%; in test [9], 46.1%; in test [10], 3.25% (active); in test [11], 58.5%; in test [12], 5.73% (active). Besides, the growth is 59.7% in test [13]; 39.3% in test [19]; 65.9% in test [14]; 64.5% in test [15]; 38.1% in test [16]; 54.4% in test [17]. Further, in test [18], the growth is 36.8%.

Consider `O=C1Nc2cc(Cl)ccc2/C1=C/c1cccc(OCc2ccccn2)c1`, for which the growth in test [1] was 19.6%; in test [2], 38.6%; in test [3], 68.2%; in test [4], 17.4%; in test [5], 13.9%; in test [6], -3.65% (active). In addition, the growth in test [7] is -42.4% (active); in [8], 37.5%; in test [9] it was 10.8%; in test [10], 51.7%; in test [11] it was 9.98% (active); in [12] it was 4.79% (active). Further, the growth was 36.4% in test [13]; -3.29% (active) in test [19]; 13.1% in test [14]; 13.6% in test [15]; -48.2% (active) in [16]; 44.4% in [17]. Further, the growth in test [18] was -9.46% (active).

Turning to `COc1cc(-c2cc(-c3cccc(OCC(=O)O)c3)[nH]c(=O)c2C#N)cc(OC)c1OC`, the growth in test [1] was 101%; in [2], 98.2%; in test [3] it was 91%; in test [4], 99.1%; in test [5] it was 111%; in test [6], 85.4%. Further, the growth is 104% in test [7]; 100% in test [8]; 95.8% in test [9]; 119% in test [10]; 111% in test [11]; 89.8% in [12]. For the same compound, the growth in test [13] was 95.9%; in test [19], 100%; in test [14], 110%; in test [15], 97.6%; in [16], 93%; in [17], 105%. For the same compound, the growth in test [18] is 97.6%.

On to `COc1ccc2cc([C@H](C)C(=O)N/N=C/c3ccc(Br)cc3)ccc2c1`, for which the growth in [1] is 101%; in test [2], 103%; in test [3], 98.2%; in test [4], 90.1%; in test [5], 100%; in [6], 103%. In addition, the growth is 92% in test [7]; 100% in [8]; 95.4% in test [9]; 108% in [10]; 108% in [11]; 100% in test [12]. The growth in test [13] was 95.3%; in [19] it was 100%; in [14] it was 99.5%; in test [15], 98.8%; in test [16], 102%; in test [17], 110%. For the same compound, the growth in [18] is 102%.

Consider `O=C(O)c1ccc(-c2ccc(/C=N/NC(=O)c3[nH]c4ccc(Br)cc4c3-c3ccccc3)s2)cc1`, for which the growth in [1] was 8.04% (active); in test [2], 22.8%; in test [3] it was 20.4%; in test [4], 28.5%; in test [5], 0.163% (active); in [6], -4.63% (active). In addition, the growth is -1.38% (active) in test [7]; 23.1% in [8]; 16.5% in test [9]; 23.6% in test [10]; 28.2% in [11]; 22.5% in test [12]. For the same compound, the growth in test [13] is -8.14% (active); in [19], -24.4% (active); in [14], 21.1%; in test [15], -11.9% (active); in test [16], 1.96% (active); in [17] it was 44.3%. For the same compound, the growth in test [18] is 28.2%.

With `COc1ccc(C(=O)/C=C/c2cccc3ccccc23)cc1S(N)(=O)=O`, the growth in [1] is -20.5% (active); in test [2], 32.7%; in [3], 14.8%; in test [4] it was 18.2%; in [5], 2.2% (active); in [6], 73%. Moreover, the growth was -67% (active) in test [7]; 7.01% (active) in test [8]; -29.8% (active) in test [9]; -78.6% (active) in test [10]; 13.2% in [11]; 30.1% in test [13]. Further, the growth in [20] was 21.8%; in test [19], -59.4% (active); in [14] it was 14.4%; in test [15] it was -61.7% (active); in test [16], -83.4% (active); in test [17], -42.6% (active). Moreover, in [18], the growth is -74% (active).

For the compound `COc1ccc(C(=O)/C=C/c2cccc(Cl)c2)cc1S(N)(=O)=O`, the growth in test [1] was -10.4% (active); in [2], 38.3%; in test [3], 10.7%; in [4], -37.4% (active); in test [5] it was 3.05% (active); in test [6], 85.8%. In addition, the growth in test [7] is -50.1% (active); in test [8], -81.7% (active); in test [9], -57.3% (active); in [10], -65.1% (active); in test [11], -40.6% (active); in test [13], 27.6%. Moreover, the growth in [20] was -4.13% (active); in test [19] it was -65.8% (active); in [14], 7.86% (active); in test [15] it was -88.8% (active); in [16], -80.6% (active); in test [17], -29.6% (active). Further, the growth in [18] is -10.5% (active).
